Results reported in PubChem BioAssay (EPA / NIEHS).
Active and inactive are the calls of the source. Rule for the calls: active = hit-call score of the fitted dose curve at least 0.9, where 1 is the maximum; inactive = score below 0.9.

Key:
[1] = ATG_CRE_CIS: Attagene CIS-FACTORIAL HepG2 Assay for human cAMP Responsive Element (CRE) binding protein 3 (AID 2282926); conditions: HepG2 CRE cis-reporter, Attagene multiplexed mRNA; actives raise or lower the signal
In short: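 We dosed HepG2 cells bearing multiple cis-promoter reporter units for 24 h and measured reporter mRNA by RT-PCR with capillary electrophoresis detection. Bidirectional concentration-response fitting used DMSO as negative control.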

[2] = biological target: CCAAT/enhancer-binding protein beta (Homo sapiens) (UniProt P17676); assay: ATG_C_EBP_CIS: Attagene CIS-FACTORIAL HepG2 Assay for human CCAAT/Enhancer Binding Protein (C/EBP) beta (AID 2282927); conditions: HepG2 Attagene cis-factorial transcription factor reporter; actives raise or lower the signal
In short: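 Chemical-treated HepG2 cells (24 h) bearing cis-regulated reporter constructs were processed for total RNA, then reverse transcription, PCR amplification, fluorescent primer extension and fragment analysis; gain- and loss-of-signal were fitted against DMSO.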

[3] = ATG_CMV_CIS: Attagene CIS-FACTORIAL HepG2 Assay for human CMV (Internal Marker) (AID 2282928); conditions: HepG2 CMV promoter reporter, transcription factor profiling; actives raise or lower the signal;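 note: endpoint acts as a background internal control marker rather than a target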
In short: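 After transient transfection of HepG2 with reporter transcription units driven by cis-regulatory promoters, cells receive test chemical for 24 h. Labeled reporter amplicons, digested with HpaI, are sized and quantified by capillary electrophoresis against DMSO.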

[4] = ATG_DR4_LXR_CIS: Attagene CIS-FACTORIAL HepG2 Assay for human Liver X Receptor (LXR), DR4 submotif (AID 2282929); conditions: HepG2 Attagene DR4 cis-reporter, mRNA transcription; actives raise or lower the signal
In short: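 HepG2 cells transiently transfected with cis-promoter-driven multiplexed reporter units (DR4 element) were dosed for 24 h. Reporter mRNA was quantified by RT-PCR, fluorescent primer extension, HpaI digestion and capillary electrophoresis; bidirectional fitting versus DMSO baseline.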

[5] = biological target: Aryl hydrocarbon receptor (Homo sapiens) (UniProt P35869); assay: ATG_Ahr_CIS: Attagene CIS-FACTORIAL HepG2 Assay for human Aryl Hydrocarbon Receptor (Ahr) (AID 2282930); conditions: HepG2 AhR cis-factorial reporter transcription; actives raise or lower the signal
In short: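 Following 24 h of chemical dosing, transfected HepG2 liver cells with cis-driven reporter units were lysed for RNA; reporter mRNA was quantified via RT-PCR and capillary electrophoresis, and responses fitted bidirectionally from DMSO.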

[6] = ATG_AP_2_CIS: Attagene CIS-FACTORIAL HepG2 Assay for human Activator Protein 2 (AP-2) (AID 2282932); conditions: HepG2 AP-2 cis-reporter, Attagene transcription factor profiling; actives raise or lower the signal
In short: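 HepG2 cells were transiently transfected with multiple cis-promoter reporter transcription units and dosed for 24 h. Reporter mRNA was measured by RT-PCR with capillary electrophoresis fluorescence; bidirectional fits relative to DMSO baseline.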

[7] = ATG_BRE_CIS: Attagene CIS-FACTORIAL HepG2 Assay for human Bone Morphogenetic Protein (BMP) Response Element (BRE) (AID 2282933); conditions: HepG2 BMP response element reporter, Attagene transcription factor profiling; actives raise or lower the signal
In short: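 Endogenous transcription factor activity at a BMP response element was monitored in transfected HepG2 cells 24 h after dosing. Fluorescent RT-PCR products were resolved by capillary electrophoresis, and activity was fitted in both directions versus DMSO.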

[8] = biological target: Transcription factor E2F1 (Homo sapiens) (UniProt Q01094); assay: ATG_E2F_CIS: Attagene CIS-FACTORIAL HepG2 Assay for human E2F Transcription Factor 1 (AID 2282935); conditions: HepG2 Attagene cis-reporter, E2F reporter RNA transcripts; actives raise or lower the signal
In short: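 HepG2 cells transiently transfected with multiplexed cis-element reporter units, dosed for 24 h. Reporter mRNA measured by RT-PCR, 6-FAM primer-extension labeling, HpaI digestion and capillary electrophoresis; bidirectional fit versus DMSO baseline.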

[9] = ATG_E_Box_CIS: Attagene CIS-FACTORIAL HepG2 Assay for human Enhancer Box (E-box) (AID 2282936); conditions: HepG2 E-box cis-reporter transcription, actives raise or lower the signal
In short: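 HepG2 cells transiently transfected with multiplexed cis-element reporter units sensing endogenous transcription factor activity; 24 h compound exposure. Reporter mRNA measured by RT-PCR, 6-FAM primer extension, HpaI digestion and capillary electrophoresis; bidirectional fit versus DMSO.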

[10] = ATG_M_61_CIS: Attagene CIS-FACTORIAL HepG2 Assay for M61 Transcription Factor (Internal Marker) (AID 2282937); conditions: HepG2 Attagene CIS-FACTORIAL M61 internal marker reporter; actives raise or lower the signal
In short: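 HepG2 cells transiently transfected with cis-element-driven multiple reporter transcription units, dosed for 24 h. Reporter mRNA measured by RT-PCR, 6-FAM primer-extension labelling, HpaI digestion and capillary electrophoresis; bidirectional fit versus DMSO baseline.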

[11] = ATG_M_19_CIS: Attagene CIS-FACTORIAL HepG2 Assay for M19 Transcription Factor (Internal Marker) (AID 2282939); conditions: HepG2 Attagene CIS-FACTORIAL M19 internal marker reporter; actives raise or lower the signal
In short: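 Background-control endpoint from a multiplexed HepG2 reporter panel. Cells carrying cis-regulated reporter constructs are treated 24 h, then reporter transcripts are amplified, fluorescently labelled and sized by capillary electrophoresis. DMSO defines baseline.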

[12] = ATG_ERE_CIS: Attagene CIS-FACTORIAL HepG2 Assay for Estrogen Response Element (ERE) (AID 2282940); conditions: HepG2 ERE cis-reporter, Attagene RNA transcript; actives raise or lower the signal
In short: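 Cells used were human hepatoma HepG2, transfected with multiple reporter transcription units under cis-regulatory promoters. Reporter mRNA, read 24 h post-dosing via fluorescent RT-PCR products on capillary electrophoresis, was fitted bidirectionally relative to DMSO.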

[13] = ATG_Ets_CIS: Attagene CIS-FACTORIAL HepG2 Assay for human Erythroblast Transformation Specific (ETS) (AID 2282941); conditions: HepG2 ETS cis-reporter transcription, actives raise or lower the signal
In short: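 Human HepG2 hepatoma cells were transiently transfected with promoter-driven reporter constructs and treated for 24 hours. Reporter transcripts were quantified by RT-PCR with fluorescent primer extension; bidirectional curve fitting used DMSO as reference.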

[14] = ATG_FoxO_CIS: Attagene CIS-FACTORIAL HepG2 Assay for human Forkhead box O (FoxO) (AID 2282943); conditions: HepG2 Attagene cis-reporter, FoxO element, mRNA; actives raise or lower the signal
In short: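 24 h chemical exposure, HepG2 with transient cis-MRTU transfection. RNA extraction, oligo(dT) RT, reporter-specific PCR, primer-extension labelling, HpaI digestion, CE fragment analysis; bidirectional fit, DMSO baseline.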

[15] = ATG_GATA_CIS: Attagene CIS-FACTORIAL HepG2 Assay for human GATA Binding Protein (AID 2282944); conditions: HepG2 GATA cis-element reporter, Attagene multiplex mRNA; actives raise or lower the signal
In short: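 Endogenous transcription factor activity was captured through cis-promoter-driven reporters in transfected HepG2 cells. After 24 h exposure, reporter transcripts were quantified by RT-PCR with fluorescent capillary electrophoresis, and responses fitted both directions against DMSO.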

[16] = ATG_GLI_CIS: Attagene CIS-FACTORIAL HepG2 Assay for human Zinc Finger Protein GLI1 (AID 2282945); conditions: HepG2, Attagene cis-factorial reporter mRNA, GLI element; actives raise or lower the signal
In short: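 HepG2 cells transiently transfected with cis-promoter multiplexed reporter units report endogenous transcription factor activity. After 24 h chemical exposure, reporter mRNA was quantified by RT-PCR, 6-FAM labelling, HpaI digestion and capillary electrophoresis, with bidirectional fitting against DMSO.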

[17] = ATG_AP_1_CIS: Attagene CIS-FACTORIAL HepG2 Assay for human Activator Protein 1 (AP-1) (AID 2282931); conditions: HepG2 Attagene cis-factorial AP-1 reporter mRNA; actives raise or lower the signal
In short: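 HepG2 cells transiently transfected with cis-element-driven multiplex reporter units; 24 h compound exposure. Reporter mRNA quantified by RT-PCR, FAM-labelled fragments resolved by capillary electrophoresis; bidirectional fit versus DMSO baseline.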

[18] = ATG_EGR_CIS: Attagene CIS-FACTORIAL HepG2 Assay for human Early Growth Response 1 (EGR1) (AID 2282938); conditions: HepG2 Attagene CIS-FACTORIAL EGR reporter mRNA; actives raise or lower the signal
In short: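 HepG2 cells transiently transfected with cis-promoter-driven multiplexed reporter transcription units; reporter mRNA measured 24 h after compound dosing by RT-PCR, 6-FAM primer extension, HpaI digestion and capillary electrophoresis. Bidirectional fit versus DMSO baseline.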

[19] = biological target: Hepatocyte nuclear factor 3-beta (Homo sapiens) (UniProt Q9Y261); assay: ATG_FoxA2_CIS: Attagene CIS-FACTORIAL HepG2 Assay for human Forkhead box A2 (FOXA2) (AID 2282942); conditions: HepG2 cis-reporter transcription factor activity, 24 h; actives raise or lower the signal
In short: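 HepG2 cells transiently transfected with multiple cis-regulated reporter transcription units, dosed for 24 h. Reporter mRNA measured by RT-PCR, 6-FAM labelling, HpaI digestion and capillary electrophoresis; bidirectional fitting against DMSO baseline.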

[20] = biological target: Retinoic acid receptor alpha (Homo sapiens) (UniProt P10276); assay: ATG_DR5_RAR_CIS: Attagene CIS-FACTORIAL HepG2 Assay for human Retinoic Acid Receptor Alpha (RARE), DR5 submotif (AID 2282934); conditions: HepG2 Attagene cis-factorial RARE DR5 reporter, mRNA; actives raise or lower the signal
In short: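 Transfected HepG2 reporter cells are exposed to chemicals for 24 h. Then RNA is extracted and the DR5 element reporter transcript is measured by RT-PCR and capillary electrophoresis, with bidirectional curve fitting relative to DMSO.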

Measured: outcome

Sequence of CCAAT/enhancer-binding protein beta (Homo sapiens) (P17676 whole entry, looked up, the tested form may be a part): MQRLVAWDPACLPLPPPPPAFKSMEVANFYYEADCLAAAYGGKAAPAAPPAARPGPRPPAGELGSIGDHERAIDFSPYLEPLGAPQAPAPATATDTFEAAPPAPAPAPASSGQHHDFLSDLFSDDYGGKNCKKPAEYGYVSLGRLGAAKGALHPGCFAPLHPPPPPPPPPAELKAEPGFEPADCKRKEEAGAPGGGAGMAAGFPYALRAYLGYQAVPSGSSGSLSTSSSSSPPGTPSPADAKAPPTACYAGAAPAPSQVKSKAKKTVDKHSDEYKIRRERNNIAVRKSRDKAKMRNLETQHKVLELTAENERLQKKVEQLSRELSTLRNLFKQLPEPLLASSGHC
Sequence of Hepatocyte nuclear factor 3-beta (Homo sapiens) (Q9Y261 whole entry, looked up): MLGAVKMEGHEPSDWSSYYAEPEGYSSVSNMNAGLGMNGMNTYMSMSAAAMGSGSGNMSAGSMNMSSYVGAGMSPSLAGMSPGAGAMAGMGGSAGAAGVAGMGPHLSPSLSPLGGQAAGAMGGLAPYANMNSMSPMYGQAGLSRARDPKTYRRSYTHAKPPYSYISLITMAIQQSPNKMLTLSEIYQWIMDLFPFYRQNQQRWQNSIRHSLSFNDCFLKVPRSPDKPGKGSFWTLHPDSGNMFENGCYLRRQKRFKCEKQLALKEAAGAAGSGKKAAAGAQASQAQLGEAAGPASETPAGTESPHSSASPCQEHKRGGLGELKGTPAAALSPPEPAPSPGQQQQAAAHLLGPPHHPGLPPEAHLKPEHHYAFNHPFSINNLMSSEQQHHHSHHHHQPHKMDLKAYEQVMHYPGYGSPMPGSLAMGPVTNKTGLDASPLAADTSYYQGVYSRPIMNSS
Sequence of Aryl hydrocarbon receptor (Homo sapiens) (P35869 whole entry, looked up): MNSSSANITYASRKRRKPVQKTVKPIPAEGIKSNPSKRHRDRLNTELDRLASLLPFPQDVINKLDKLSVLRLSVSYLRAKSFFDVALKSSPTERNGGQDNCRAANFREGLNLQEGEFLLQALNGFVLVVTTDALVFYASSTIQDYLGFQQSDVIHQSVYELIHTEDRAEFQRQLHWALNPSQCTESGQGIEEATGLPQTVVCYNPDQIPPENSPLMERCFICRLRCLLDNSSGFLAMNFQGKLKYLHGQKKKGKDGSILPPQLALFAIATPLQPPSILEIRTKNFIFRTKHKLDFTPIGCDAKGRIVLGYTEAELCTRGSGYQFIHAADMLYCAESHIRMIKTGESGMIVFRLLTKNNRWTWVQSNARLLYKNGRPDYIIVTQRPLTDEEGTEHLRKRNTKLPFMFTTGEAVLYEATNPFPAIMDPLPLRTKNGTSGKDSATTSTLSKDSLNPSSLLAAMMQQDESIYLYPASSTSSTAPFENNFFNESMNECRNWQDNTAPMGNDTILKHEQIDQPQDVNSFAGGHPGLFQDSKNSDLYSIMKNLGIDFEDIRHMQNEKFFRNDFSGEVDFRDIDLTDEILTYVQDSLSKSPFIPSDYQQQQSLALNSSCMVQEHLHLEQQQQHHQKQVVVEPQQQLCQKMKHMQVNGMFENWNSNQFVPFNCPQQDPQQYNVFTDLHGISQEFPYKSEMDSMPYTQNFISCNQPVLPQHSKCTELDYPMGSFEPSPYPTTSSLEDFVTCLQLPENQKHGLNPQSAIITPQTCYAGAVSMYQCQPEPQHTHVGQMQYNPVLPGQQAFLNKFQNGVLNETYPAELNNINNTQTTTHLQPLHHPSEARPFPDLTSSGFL
Sequence of Transcription factor E2F1 (Homo sapiens) (Q01094 whole entry, looked up): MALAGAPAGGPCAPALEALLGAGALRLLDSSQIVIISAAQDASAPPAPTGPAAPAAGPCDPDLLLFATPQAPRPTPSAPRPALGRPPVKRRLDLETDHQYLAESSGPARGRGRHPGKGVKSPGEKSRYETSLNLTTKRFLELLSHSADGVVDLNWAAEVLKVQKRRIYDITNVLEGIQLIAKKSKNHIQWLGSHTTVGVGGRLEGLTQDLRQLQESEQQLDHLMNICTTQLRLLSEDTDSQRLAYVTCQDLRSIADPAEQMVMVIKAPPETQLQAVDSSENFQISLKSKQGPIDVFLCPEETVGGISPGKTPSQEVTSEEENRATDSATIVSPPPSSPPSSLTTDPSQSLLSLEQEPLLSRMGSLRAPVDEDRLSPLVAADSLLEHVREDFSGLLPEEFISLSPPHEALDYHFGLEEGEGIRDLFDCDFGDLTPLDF
Sequence of Retinoic acid receptor alpha (Homo sapiens) (P10276 whole entry, looked up): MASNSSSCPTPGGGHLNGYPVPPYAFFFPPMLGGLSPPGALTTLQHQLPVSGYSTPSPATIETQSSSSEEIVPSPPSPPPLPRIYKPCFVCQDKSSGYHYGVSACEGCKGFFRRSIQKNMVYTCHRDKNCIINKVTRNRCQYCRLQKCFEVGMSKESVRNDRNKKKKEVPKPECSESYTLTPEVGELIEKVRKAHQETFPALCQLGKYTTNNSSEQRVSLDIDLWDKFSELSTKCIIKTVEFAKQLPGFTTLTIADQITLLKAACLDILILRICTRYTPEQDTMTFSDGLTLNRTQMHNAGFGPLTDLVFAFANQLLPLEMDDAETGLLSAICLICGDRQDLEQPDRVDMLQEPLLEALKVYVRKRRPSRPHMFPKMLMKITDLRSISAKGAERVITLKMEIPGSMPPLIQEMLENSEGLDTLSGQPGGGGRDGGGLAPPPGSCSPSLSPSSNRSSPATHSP

CC(C)=CCO
not listed: [17] | [18] | [19] | [20]
inactive: all other assays above

CCCCO
not listed: [7] | [8] | [12] | [15] | [20]
inactive: all other assays above

CC1=CCC(O)(C(C)C)CC1 (stereo not given)
not listed: [7] | [10] | [20]
inactive: all other assays above

O=c1[nH]c(=O)n([C@H]2CCCO2)cc1F
not listed: [8] | [12] | [17]
inactive: all other assays above
